Bioassay records (PubChem BioAssay)
Pf apPOL inh – Pf-apPOL inhibitors, biochemical, fluorescence; Plasmodium falciparum apicoplast DNA polymerase (apPOL); Recombinant Pf-apPOL, molecular beacon fluorescence, 1.5 h; inhibition, % at 10 µM; 210,000 compounds, 0.25% hits
mHTT-CaM PPI inh – mutant huntingtin-calmodulin interaction inhibitors – biochemical, AlphaScreen, primary screen; AID 1671202, 2021; inhibition, % at 15 µM; 190,000 compounds, 3.6% hits; AlphaScreen His-mHTT/GST-CaM binding, luminescence; P42858
Target sequence (P42858 whole entry, looked up, change not shown): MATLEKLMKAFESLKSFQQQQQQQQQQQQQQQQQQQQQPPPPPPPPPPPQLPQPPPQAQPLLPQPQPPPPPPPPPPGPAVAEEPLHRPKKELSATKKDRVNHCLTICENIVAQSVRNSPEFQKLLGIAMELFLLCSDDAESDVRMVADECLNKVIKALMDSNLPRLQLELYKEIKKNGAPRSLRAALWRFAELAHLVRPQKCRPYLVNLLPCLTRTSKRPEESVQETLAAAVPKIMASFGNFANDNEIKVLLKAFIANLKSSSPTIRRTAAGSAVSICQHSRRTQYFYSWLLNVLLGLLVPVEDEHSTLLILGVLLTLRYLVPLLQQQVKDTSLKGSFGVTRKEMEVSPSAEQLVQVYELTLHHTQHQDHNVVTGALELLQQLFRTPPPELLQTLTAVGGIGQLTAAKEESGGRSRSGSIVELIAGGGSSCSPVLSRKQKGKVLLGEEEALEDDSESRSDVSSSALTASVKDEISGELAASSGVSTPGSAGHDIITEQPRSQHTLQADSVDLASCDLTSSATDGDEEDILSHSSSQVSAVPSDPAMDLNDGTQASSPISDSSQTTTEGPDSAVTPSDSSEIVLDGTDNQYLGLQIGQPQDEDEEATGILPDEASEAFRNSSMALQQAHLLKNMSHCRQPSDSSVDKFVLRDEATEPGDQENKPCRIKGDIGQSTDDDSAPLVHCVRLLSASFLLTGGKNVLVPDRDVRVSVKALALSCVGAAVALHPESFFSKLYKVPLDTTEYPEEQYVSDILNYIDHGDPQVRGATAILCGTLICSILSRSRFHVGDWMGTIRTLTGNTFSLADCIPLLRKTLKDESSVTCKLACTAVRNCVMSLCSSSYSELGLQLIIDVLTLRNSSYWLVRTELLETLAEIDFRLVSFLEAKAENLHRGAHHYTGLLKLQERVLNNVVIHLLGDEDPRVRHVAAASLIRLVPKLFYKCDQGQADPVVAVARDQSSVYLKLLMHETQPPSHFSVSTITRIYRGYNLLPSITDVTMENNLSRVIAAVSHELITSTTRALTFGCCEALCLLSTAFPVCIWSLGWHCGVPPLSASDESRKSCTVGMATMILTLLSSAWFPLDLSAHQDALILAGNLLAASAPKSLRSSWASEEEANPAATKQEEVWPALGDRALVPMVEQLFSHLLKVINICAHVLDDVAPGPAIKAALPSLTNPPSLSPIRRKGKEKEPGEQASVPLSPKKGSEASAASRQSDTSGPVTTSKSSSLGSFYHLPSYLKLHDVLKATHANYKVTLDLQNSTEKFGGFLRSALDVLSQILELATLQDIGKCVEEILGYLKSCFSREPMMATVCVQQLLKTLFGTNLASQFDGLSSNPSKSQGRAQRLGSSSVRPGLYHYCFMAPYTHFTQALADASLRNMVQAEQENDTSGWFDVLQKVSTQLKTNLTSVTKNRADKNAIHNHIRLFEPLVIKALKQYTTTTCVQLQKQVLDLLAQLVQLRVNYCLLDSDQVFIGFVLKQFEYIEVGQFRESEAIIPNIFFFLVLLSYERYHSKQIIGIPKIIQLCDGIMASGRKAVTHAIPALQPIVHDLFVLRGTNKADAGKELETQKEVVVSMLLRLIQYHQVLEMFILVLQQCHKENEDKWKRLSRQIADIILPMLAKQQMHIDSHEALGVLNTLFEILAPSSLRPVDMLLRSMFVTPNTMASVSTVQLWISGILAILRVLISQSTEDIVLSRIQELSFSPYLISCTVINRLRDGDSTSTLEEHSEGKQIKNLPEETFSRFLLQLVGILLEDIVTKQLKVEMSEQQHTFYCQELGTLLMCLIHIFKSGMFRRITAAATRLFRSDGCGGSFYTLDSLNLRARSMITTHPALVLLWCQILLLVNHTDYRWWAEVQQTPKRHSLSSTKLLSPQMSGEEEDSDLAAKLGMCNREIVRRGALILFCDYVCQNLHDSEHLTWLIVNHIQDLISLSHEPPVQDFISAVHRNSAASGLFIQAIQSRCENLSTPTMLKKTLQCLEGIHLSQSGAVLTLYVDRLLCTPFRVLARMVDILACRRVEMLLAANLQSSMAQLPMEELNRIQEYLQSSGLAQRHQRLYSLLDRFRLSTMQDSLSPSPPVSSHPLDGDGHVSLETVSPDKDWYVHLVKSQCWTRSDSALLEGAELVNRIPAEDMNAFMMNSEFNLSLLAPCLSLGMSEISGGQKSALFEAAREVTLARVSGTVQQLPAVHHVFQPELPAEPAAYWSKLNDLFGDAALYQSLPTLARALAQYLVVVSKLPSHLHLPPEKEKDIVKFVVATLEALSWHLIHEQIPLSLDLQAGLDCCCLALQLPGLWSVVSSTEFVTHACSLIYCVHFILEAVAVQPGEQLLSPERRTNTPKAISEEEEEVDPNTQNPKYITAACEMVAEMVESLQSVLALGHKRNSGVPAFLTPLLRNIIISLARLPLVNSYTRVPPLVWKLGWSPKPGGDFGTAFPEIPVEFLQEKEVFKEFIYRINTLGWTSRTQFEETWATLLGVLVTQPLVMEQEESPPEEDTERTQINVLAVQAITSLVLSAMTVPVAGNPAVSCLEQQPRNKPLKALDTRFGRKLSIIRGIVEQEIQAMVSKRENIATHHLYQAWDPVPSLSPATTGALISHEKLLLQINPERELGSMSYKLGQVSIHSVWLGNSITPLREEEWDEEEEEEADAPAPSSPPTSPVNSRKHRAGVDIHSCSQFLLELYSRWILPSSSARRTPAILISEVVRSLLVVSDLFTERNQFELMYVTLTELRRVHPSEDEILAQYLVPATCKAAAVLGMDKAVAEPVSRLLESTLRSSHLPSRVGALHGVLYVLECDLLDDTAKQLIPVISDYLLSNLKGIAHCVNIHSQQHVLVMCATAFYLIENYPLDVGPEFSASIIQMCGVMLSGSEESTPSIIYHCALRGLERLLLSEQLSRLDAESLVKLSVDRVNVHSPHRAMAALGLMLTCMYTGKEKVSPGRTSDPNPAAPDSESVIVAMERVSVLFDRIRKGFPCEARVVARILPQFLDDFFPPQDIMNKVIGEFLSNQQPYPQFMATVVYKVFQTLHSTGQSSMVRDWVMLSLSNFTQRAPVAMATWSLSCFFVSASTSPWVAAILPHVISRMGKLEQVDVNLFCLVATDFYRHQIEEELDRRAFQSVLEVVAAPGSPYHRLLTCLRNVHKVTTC
A number is an active result; . = inactive; / = no result shown; ! = not confirmed by another sample. Sampled rows, rich in hits. Any-hit rate of the full collection: about 3.5%. Rule as the data show it: active = inhibition above about 50%; inactive = the rest.

SMILES | Pf apPOL inh | mHTT-CaM PPI inh
O=C(/C=C/c1ccc2c(c1)OCO2)Nc1c2c(nn1-c1ccc(Cl)cc1)CSC2 | . | .
Cc1ccc(-c2nnc(N3CCC(C(=O)N4CCCCC4)CC3)o2)cc1 | . | .
COc1ccc2c(N3CCC(C(=O)Nc4ccccc4)CC3)c(C#N)cnc2c1 | . | .
COc1cc(C=C2SC(=S)N(c3cccc(O)c3)C2=O)ccc1O | . | 80.9
Cc1ccc(/C=C2\SC(c3ccccc3)=NC2=O)o1 | . | 56
Cc1cccc(-c2noc(C3CCN(CC(=O)Nc4ccc(C#N)cc4)CC3)n2)c1 | . | .
C=CCN1C(=O)C(O)(CC(=O)c2ccc3c(c2)CCCC3)c2ccccc21 (configuration not stated) | . | 57
O=C(NCCn1nc(-c2ccccc2)ccc1=O)c1ccc(-n2cccc2)cc1 | . | 63
O=S(=O)(N=C(NS(=O)(=O)c1ccc(Cl)cc1)c1ccccc1)c1ccccc1 | . | .
O=C1C=C(c2ccc(Cl)cc2)C(=O)N1c1ccccc1Cl | . | 62.0
O=C(c1c(F)cccc1Cl)N1CCc2nc(-c3ccc(Cl)cc3)ncc2C1 | . | .
COc1ccc(C(NC(C)=O)c2cc(Cl)c3cccnc3c2O)cc1OC (configuration not stated) | . | 100!
CCCCCCN1C[C@H](n2cc(C3CC3)nn2)[C@@H](O)C[C@@H]1c1ccccc1 | . | 99
COc1ccc(N=C2C(=O)Nc3ccc(C)c(Br)c32)cc1 | . | 64.0
Cc1ccc(NC(=O)N2CC3CCCN3c3ccccc32)c(Cl)c1 (configuration not stated) | . | 76.5
O=C(CSc1nc2[nH]ncc2c(=O)n1-c1ccccc1)Nc1ccc(C(F)(F)F)cc1 | . | .
CN1OCC(S(=O)(=O)NCc2ccccc2)C1c1ccc(C(C)(C)C)cc1 (configuration not stated) | . | .
COC(=O)c1sccc1Oc1ccc(C(F)(F)F)cc1NC(=O)C(Cl)Cl | . | /
CCC(=O)Nc1nc(C)c(-c2csc(Nc3ccc(N(C)C)cc3)n2)s1 | . | 93
CCCCc1ccc(N=Cc2cccc([N+](=O)[O-])c2O)cc1 | . | .
Cc1ccc(CNS(=O)(=O)c2cc(C(=O)Nc3cccc(Cl)c3)ccc2F)cc1 | . | .
CCC(=O)NC(c1ccco1)c1cc(Cl)c2cccnc2c1O (configuration not stated) | . | 100
O=C(CC(=O)c1ccc2c(c1)OCCO2)c1ccccc1 | . | .
O=C(N1CCC(c2cnn(-c3ccc(F)cc3)c2)CC1)C1(c2ccccc2)CC1 | . | .
CCOC1=NN(c2ccc([N+](=O)[O-])cc2)C(=O)/C1=C\c1ccccc1C(F)(F)F | . | 62.0
SMILES | Pf apPOL inh | mHTT-CaM PPI inh
Cc1onc(-c2ccccc2)c1C(=O)Nc1cccc(Cl)c1C | . | .
COc1ccc(C2/C=C\CN(C(=O)Nc3ccccc3-c3ccccc3)CC(=O)N2Cc2ccc(F)cc2)cc1 (configuration not stated) | . | 60
O=c1nc(/C=C/c2cccc(Br)c2)cc(C(F)(F)F)[nH]1 | . | .
Cc1ccccc1-c1cc(-c2ccccc2O)on1 | . | .
Cc1cccc(CNC(=O)c2nn(C)c3c2CN(C(=O)COc2cccc(C)c2)CC3)c1 | . | 75.6
O=C(Nc1ccc(O)cc1)C(=O)NC1CCCCCC1 | . | .
COc1cc(CSc2nnc(NC(=O)Nc3cccs3)s2)cc(OC)c1 | . | .
COc1ccc(-c2cccc([C@H]3[C@@H]4C=CCC[C@@]4(C)C(=O)N3Cc3ccccc3)c2)cc1 | . | 70
Cc1cn(-c2ccc(SCC(=O)NCc3ccc4c(c3)OCO4)nn2)cn1 | . | .
COc1ccc(OC)c(C=C2Oc3cc(C)cc(O)c3C2=O)c1 | . | .
Cc1cc(C)cc(C(=O)N2CCCC(C(=O)NC3CCCC3)C2)c1 (configuration not stated) | . | .
O=C(CS(=O)(=O)Cc1ccccc1)Nc1nc(-c2ccccn2)cs1 | . | 87.4
CS(=O)(=O)N1CCC(C(=O)N(CCc2ccccc2)Cc2ccccn2)CC1 | . | .
CC1=NN(c2cc(C)nc(-c3ccccc3O)n2)C(=O)C1 | . | 56.2
O=C(Nc1nnc(C2CC(=O)N(c3ccccc3)C2)o1)c1ccccn1 (configuration not stated) | . | 100.1
C=C(C)COc1ccc([N+](=O)[O-])cc1 | . | .
COc1ccc(-c2coc3c4c(ccc3c2=O)OCN(C2CC(C)(C)NC(C)(C)C2)C4)cc1 | . | .
COCCCNC(=O)N1CCC2(CC1)Nc1cc(F)ccc1-n1cccc12 | . | 62
O=C1NC(=Nc2ccccc2)S/C1=C/c1cc(Br)cc(Cl)c1O | . | 96
Cc1noc(C)c1C1CCCN1Cc1ccccc1Cl (configuration not stated) | . | .
CC1(C)CC(=O)C2=C(C1)Nc1ccccc1NC2c1cccc([N+](=O)[O-])c1 (configuration not stated) | . | .
O=C(CC1CCN(C(=O)c2ccccc2Cl)CC1)NCc1ccccc1F | . | .
COc1ccc(C(CC(=O)N2CCCC2)c2c(OC)cc(OC)c3ccc(=O)oc23)cc1 (configuration not stated) | . | .
CCOc1ccc(NC(=O)C2=C(C)NC(=O)NC2c2ccc(N(C)C)cc2)cc1 (configuration not stated) | . | .
O=S(=O)(c1ccc(F)cc1)N1CCCc2ccccc21 | . | .
SMILES | Pf apPOL inh | mHTT-CaM PPI inh
COc1ccc(OC)c(C=C2Oc3c(ccc(O)c3CN3CCN(CCO)CC3)C2=O)c1 | . | .
Cc1ccc(-c2cc(-c3ccccc3Cl)[nH]n2)c(O)c1 | . | 65
O=C(O)CCCN1C(=O)S/C(=C\C=C\c2ccccc2)C1=O | . | .
CC(=O)NC(N(C)S(=O)(=O)c1ccc(C)cc1)C(Cl)(Cl)Cl (configuration not stated) | . | .
CNC(=O)Cc1csc(NC(=O)c2ccc(OCC(=O)C3CC3)cc2)n1 | . | .
CCOc1ccc(CNC(=O)c2cc3n(n2)CCCN(Cc2ccc(F)cc2)C3=O)cc1 | . | .
Cc1ccc(C2=C/C(=C\c3ccccc3C)C(=O)O2)cc1 | . | .
Cc1cccc(CNC(=O)c2nn(C)c3c2CN(C(=O)c2ccco2)CC3)c1 | . | 71.7
O=c1c(SCc2ccc([N+](=O)[O-])cc2)nccn1-c1ccc(Br)cc1 | . | .
Cc1ccc(NC(=O)c2cccc(Cn3cncn3)c2)cc1 | . | .
O=C(COc1ccc(Cl)cc1)N1CCN(c2nc(CN3CCCCC3)cs2)CC1 | . | 50
Cc1ccccc1-n1nc2c(c1NC(=O)c1ccccc1[N+](=O)[O-])CSC2 | . | .
CCCCN1C(=O)c2cccc3c(NC(=O)Cc4ccc(F)cc4)ccc1c23 | . | .
COc1cccc(/C=C2/SC(N3CCN(C)CC3)=NC2=O)c1OC | . | .
COc1cc(CNC(=O)C2CCCN(c3nccnc3Oc3ccccc3)C2)cc(OC)c1 (configuration not stated) | . | .
CCCN1C(=O)Cc2ccccc2C1C(=O)NCc1ccc(C)o1 (configuration not stated) | . | .
COc1ccc(N2CCN(C(=O)C34CC5(C)CC(C)(CC(C)(C5)C3)C4)CC2)cc1 | . | 54
CC(C)NC(=O)c1cc2cn(C3CCCC3)cc2s1 | . | .
CCC(=O)N1c2ccccc2-c2nnc(SC)nc2OC1c1ccsc1 (configuration not stated) | . | .
